This note sets out measurements from PubChem BioAssay (NCI).

Molecules are shown by their SMILES. The panel holds about 83,000 compounds, 20% with a hit somewhere; the sample as a whole holds those more often.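 Method: cells in 96-well plates; compound added at one concentration; 48 h incubation; percent growth measured; values under 10 scored active.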 Unmarked numbers belong to inactive results. Calls of active or inactive are those of the source.

Some test systems named below: HCT-15 colon; HT29 colon; SNB-75 CNS; SNB-19 CNS; U251 CNS; PC-3 prostate; SK-MEL-5 melanoma; UACC-62 melanoma; LOX IMVI melanoma; SK-MEL-28 melanoma; SK-MEL-2 melanoma; SN12C renal; UO-31 renal; TK-10 renal; ACHN renal; CAKI-1 renal; A498 renal; CCRF-CEM leukemia; MOLT-4 leukemia.
Test in all cases: NCI-60 one-dose screen, 48 h (100 = growth as untreated, 0 = no growth, -100 = all killed)
Common to all, as to details: 10 µM unless noted

As to `CC/C(=C(\c1ccc(O)cc1)c1ccc(OCCN(C)CCN(C)C(=O)CCC(=O)c2c(C)[nH]c(/C=C3\N=C(c4ccc[nH]4)C=C3OC)c2C)cc1)c1ccccc1`, the growth is 34.3% in the assay on HCT-15 colon; 15.5% in the assay with HT29 colon; 92.4% with SNB-75 CNS; 108% with SNB-19 CNS; 63.2% with U251 CNS; 61.4% with PC-3 prostate. Moreover, the growth in the assay on SK-MEL-5 melanoma is 78.2%; in the assay with UACC-62 melanoma, 14.2%; in the assay on LOX IMVI melanoma, 33.6%; in the assay on SK-MEL-28 melanoma, 61.7%; in the assay on SK-MEL-2 melanoma, 96.8%; in the assay with SN12C renal, 91.8%. The growth in the assay with UO-31 renal was 46.9%; in the assay with TK-10 renal, 117%; with ACHN renal, 95.5%; in the assay with CAKI-1 renal, 71.4%; in the assay with A498 renal, 65.2%; in the assay with CCRF-CEM leukemia, 40.8%. Moreover, the growth in the assay on MOLT-4 leukemia was 71.7%.
As to `CCCCCCC[C@@H](O)CC(=O)N[C@H](CCCCN)C(=O)N[C@H](Cc1c[nH]c2ccccc12)C(=O)NC(CCCCN)C(=O)N[C@H](CC(C)C)C(=O)N[C@H](Cc1ccccc1)C(=O)N[C@H](CCCCN)C(=O)N[C@H](CCCCN)C(=O)N[C@H](CC(C)C)C(=O)N1CCCC1C(=O)N[C@H](CCCCN)C(=O)N[C@H](Cc1ccccc1)C(=O)N[C@H](CC(C)C)C(=O)N[C@H](Cc1c[nH]cn1)C(=O)N[C@H](CC(C)C)C(=O)N[C@H](C)C(=O)N[C@H](CCCCN)C(=O)N[C@H](CCCCN)C(=O)N[C@H](Cc1ccccc1)C(=O)O` (some centres not stated), the growth is -40.3% (active) with HCT-15 colon; -52.7% (active) in the assay with HT29 colon; -62.3% (active) in the assay with SNB-75 CNS; -46.4% (active) in the assay with SNB-19 CNS; -60.5% (active) in the assay with U251 CNS; -55.3% (active) with PC-3 prostate. Further, the growth with SK-MEL-5 melanoma is -25.7% (active); with UACC-62 melanoma, -39.2% (active); with LOX IMVI melanoma, -38.6% (active); in the assay with SK-MEL-28 melanoma, -39.8% (active); in the assay on SK-MEL-2 melanoma, -60.1% (active); with SN12C renal, -40.7% (active). The growth is -54.5% (active) in the assay on UO-31 renal; -80.4% (active) with TK-10 renal; -50.9% (active) with ACHN renal; -70.3% (active) in the assay on CAKI-1 renal; -54.1% (active) with A498 renal; -39.6% (active) in the assay with CCRF-CEM leukemia. Moreover, the growth in the assay with MOLT-4 leukemia is -25.9% (active).
In the case of `COc1ccc(S(=O)(=O)N2CCN(c3cc4c(cc3F)c(=O)c(C(=O)O)cn4C3CC3)CC2)c(OC)c1`, the growth with HCT-15 colon is 97.2%; in the assay on HT29 colon, 113%; in the assay with SNB-75 CNS, 85.7%; in the assay with SNB-19 CNS it was 89.5%; in the assay on U251 CNS, 102%; with PC-3 prostate, 99.1%. The growth in the assay with SK-MEL-5 melanoma is 82.6%; with UACC-62 melanoma it was 84.4%; with LOX IMVI melanoma it was 61.7%; in the assay on SK-MEL-28 melanoma, 101%; in the assay with SK-MEL-2 melanoma, 105%; with SN12C renal, 90.7%. In addition, the growth in the assay with UO-31 renal was 53.2%; in the assay on TK-10 renal, 96.8%; in the assay on ACHN renal, 94.9%; in the assay with CAKI-1 renal it was 81.8%; in the assay on A498 renal, 75.1%; with CCRF-CEM leukemia it was 86.5%. Further, in the assay with MOLT-4 leukemia, the growth is 69.3%.
In the case of `O=C(CC(O)c1ccncc1)c1ccccc1` (configuration not stated), the growth in the assay on HCT-15 colon is 36.4%; with HT29 colon, 32.7%; with SNB-75 CNS it was -5.32% (active); with SNB-19 CNS, 68.2%; in the assay with U251 CNS, 73.4%; with PC-3 prostate it was -17.2% (active). Also, the growth was 88.3% in the assay with SK-MEL-5 melanoma; 89.3% with UACC-62 melanoma; -38% (active) with LOX IMVI melanoma; 105% in the assay with SK-MEL-28 melanoma; 57.1% with SK-MEL-2 melanoma; -22.2% (active) in the assay with SN12C renal. The growth in the assay with UO-31 renal is 49.7%; in the assay on TK-10 renal, -30.8% (active); with ACHN renal it was -28.5% (active); in the assay with CAKI-1 renal, 86.2%; in the assay on A498 renal, 62.4%; with CCRF-CEM leukemia it was 99.9%. Further, in the assay on MOLT-4 leukemia, the growth is 90.9%.
Regarding `Cc1cc(-c2ccccc2)c(C)n1Cc1ccc(Cl)cc1`, the growth is 32.8% in the assay on HCT-15 colon; 13.8% in the assay with HT29 colon; 38.5% in the assay on SNB-75 CNS; 61% with SNB-19 CNS; 25% in the assay with U251 CNS; 57.3% in the assay on PC-3 prostate. The growth with SK-MEL-5 melanoma was 40.7%; with UACC-62 melanoma, 40.7%; in the assay on LOX IMVI melanoma, 45%; with SK-MEL-28 melanoma it was 55.8%; in the assay with SK-MEL-2 melanoma, 31.2%; with SN12C renal it was 49.3%. The growth with UO-31 renal is 50.5%; in the assay with TK-10 renal it was 76.6%; in the assay on ACHN renal it was 54.8%; in the assay with CAKI-1 renal, 21.5%; in the assay with A498 renal, 23.8%; in the assay with CCRF-CEM leukemia it was 43.5%. Besides, in the assay with MOLT-4 leukemia, the growth is 17.1%.
Consider `C/C(=N\NC(=O)CC#N)c1cc2cc(Cl)ccc2o1`, for which the growth in the assay on HCT-15 colon was 94.7%; with HT29 colon it was 97.2%; in the assay with SNB-75 CNS, 91%; with SNB-19 CNS, 77.9%; with U251 CNS, 89.3%; in the assay on PC-3 prostate, 92.4%. Also, the growth in the assay with SK-MEL-5 melanoma was 84.2%; with UACC-62 melanoma it was 91%; in the assay with LOX IMVI melanoma, 103%; in the assay with SK-MEL-28 melanoma, 110%; with SK-MEL-2 melanoma, 96.4%; in the assay on SN12C renal, 93.1%. In addition, the growth with UO-31 renal is 108%; with TK-10 renal, 114%; in the assay with ACHN renal it was 96.1%; with CAKI-1 renal, 89.2%; with A498 renal, 111%; in the assay with CCRF-CEM leukemia, 70.2%. For the same molecule, in the assay with MOLT-4 leukemia, the growth is 87.4%.
Regarding `O=C(O)c1cn(C2CC2)c2cc(N3CCN(S(=O)(=O)c4ccc(Cl)c(Cl)c4)CC3)c(F)cc2c1=O`, the growth in the assay on HCT-15 colon is 6.24% (active); in the assay with HT29 colon, 0.259% (active); with SNB-75 CNS, 13.2%; in the assay on SNB-19 CNS, 24.7%; with U251 CNS it was 12.4%; in the assay on PC-3 prostate it was 16.2%. In addition, the growth in the assay with SK-MEL-5 melanoma is 2.06% (active); with UACC-62 melanoma, 29.6%; in the assay with LOX IMVI melanoma, 1.21% (active); with SK-MEL-28 melanoma, 48.5%; with SK-MEL-2 melanoma it was -9.56% (active); in the assay on SN12C renal, 10.4%. Further, the growth in the assay on UO-31 renal was 10%; with TK-10 renal, 33.2%; with ACHN renal it was 4.95% (active); with CAKI-1 renal it was 3.06% (active); in the assay with A498 renal, 13.8%; with CCRF-CEM leukemia it was 16.9%. Besides, in the assay on MOLT-4 leukemia, the growth is 3.44% (active).
As to `CCCCCCc1nc2c(c(C)nn2-c2ccccc2)c2c1CCCCC2`, the growth was 108% in the assay with HCT-15 colon; 100% with HT29 colon; 105% in the assay on SNB-75 CNS; 99.9% with SNB-19 CNS; 102% in the assay with U251 CNS; 94.1% with PC-3 prostate. Moreover, the growth in the assay on SK-MEL-5 melanoma is 94.3%; in the assay on UACC-62 melanoma, 101%; with LOX IMVI melanoma, 98.2%; in the assay on SK-MEL-28 melanoma, 107%; in the assay on SK-MEL-2 melanoma it was 116%; in the assay with SN12C renal, 104%. The growth in the assay on UO-31 renal was 91.5%; in the assay on TK-10 renal, 126%; in the assay with ACHN renal, 107%; in the assay on CAKI-1 renal, 94.8%; in the assay with A498 renal, 104%; in the assay with CCRF-CEM leukemia, 101%. Further, the growth in the assay with MOLT-4 leukemia is 106%.
